Some structures have more than one record in an assay (separate samples or runs), and their calls can disagree. Calls of active or inactive are those of the source. How the source made its calls: active means hit-call score of the fitted dose curve at least 0.9, where 1 is the maximum; inactive means score below 0.9.
What follows are compounds tested on Tumor necrosis factor (Homo sapiens) (UniProt P01375) (assay: BSK_LPS_TNFa: BioMAP Diversity Plus: LPS Assay for Tumour Necrosis Factor alpha (TNFa) Biomarker Activity (AID 2283085)). Conditions: primary human HUVEC with PBMC; actives raise or lower the signal.
Description: BSK_LPS is a cell-based, multiplexed-readout assay that uses umbilical vein endothelium and peripheral blood mononuclear cells, a human vascular primary cell co-culture, with measurements taken at 24 hours after chemical dosing in a 96-well plate.BSK_LPS_TNFa is an assay component measured in the BSK_LPS assay. It measures TNF-a antibody related to regulation of gene expression using ELISA technology.Data from the assay component BSK_LPS_TNFa was analyzed into 1 assay endpoint. This assay endpoint, BSK_LPS_TNFa, was analyzed with bidirectional fitting relative to DMSO as the negative control and baseline of activity. Using a type of binding reporter, gain or loss-of-signal activity can be used to understand changes in the signaling as they relate to the gene TNF. Furthermore, this assay endpoint can be referred to as a primary readout, because this assay has produced multiple assay endpoints where this one serves a signaling function. To generalize the intended target to other relatable targets, this assay endpoint is annotated to the cytokine intended target family, where the subfamily is inflammatory factor.
The levels of cell surface (or secreted, indicated by the prefix "s") biomarker endpoints were measured by ELISA. Overt cytotoxicity to cells in confluent adherent cultures (all systems other than the BT system) was assessed by measuring total protein levels using sulforhodamine B (SRB) staining in parallel cultures at the time of biomarker measurements, indicated as SRB endpoints. For proliferation assays for adherent cell types, individual cell types are cultured at sub-confluence and relative cell numbers quantified by SRB staining at time points optimized for each system (48 h: 3C and CASM3C systems; 72 h: BT and HDF3CGF systems; 96 h: SAg system). SRB was performed by staining cells with 0.1% SRB after fixation with 10% TCA and reading wells at 560 nm.Viability and proliferation of PBMC (T cells) was quantified by Alamar Blue reduction for the SAg and BT systems. For PBMC viability (referred to as PBMC Cytotoxicity within the assay endpoint names), cells were plated (75,000/well in a 96-well plate) and then chemical samples added for 1 h before addition of activators, SEB and TSST-1 (20 ng/mL final concentration each). Cells were incubated for 90 h. Then, Alamar Blue (20 uL/well) (Invitrogen, Cat DAL1100) was added for 6 h, and the plates were read with a fluorescence microplate reader at 546/580 nm (excitation/emission). For PBMC proliferation, cells were plated and activated as above but incubated for only 16 h prior to addition of Alamar Blue. Plates were read after 6 h.

Chain of Tumor necrosis factor (Homo sapiens) (P01375 whole entry, looked up): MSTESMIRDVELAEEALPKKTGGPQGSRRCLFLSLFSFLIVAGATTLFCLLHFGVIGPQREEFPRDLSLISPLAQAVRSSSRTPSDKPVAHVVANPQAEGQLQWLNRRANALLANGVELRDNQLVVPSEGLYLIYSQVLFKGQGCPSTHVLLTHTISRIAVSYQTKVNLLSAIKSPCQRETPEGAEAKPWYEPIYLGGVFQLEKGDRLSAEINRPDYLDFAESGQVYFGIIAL

| Compound | outcome | AC50 |
| --- | --- | --- |
| Nc1ccc(Cl)cc1N | inactive | – |
| N#CC(Br)Br | inactive | – |
| CC(C)(C)C(O)(CCc1ccc(Cl)cc1)Cn1cncn1 (stereo not given) | inactive | – |
| CCCSC(=O)N(CCC)CCC | inactive | – |
| CN(C)c1ccc(C(=O)c2ccc(N(C)C)cc2)cc1 | inactive | – |
| C[N+](C)(C)CC1CO1 (stereo not given) | inactive | – |
| c1ccc(C2CO2)cc1 (stereo not given) | inactive | – |
| O=C(Oc1ccc(Br)cc1)N1CCN2CCC1CC2 | inactive | – |
| CC(C)(C)OOC(=O)c1ccccc1 | inactive | – |
| Cc1ccc(N)c(N)c1 | inactive | – |
| CCCCOC(=O)c1ccccc1C(=O)OCc1ccccc1 | inactive | – |
| O=C(Nc1ccccc1)c1ccccc1I | inactive | – |
| CCCCC(CC)COC(=O)c1ccc(C(=O)OCC(CC)CCCC)c(C(=O)OCC(CC)CCCC)c1 (stereo not given) | inactive | – |
| Clc1ccc(Cl)c(Cl)c1 | inactive | – |
| ClCCOCCCl | inactive | – |
| CCC(C)c1ccc(O)cc1 (stereo not given) | inactive | – |
| CS(=O)(=O)NC(=O)c1cc(Oc2ccc(C(F)(F)F)cc2Cl)ccc1[N+](=O)[O-] | inactive | – |
| [Cl-].[Cl-].[Hg+2] | – | 33 µM (active) |
| ClC1=C(Cl)[C@]2(Cl)[C@H]3[C@H]([C@@H]4C=C[C@H]3C4)[C@@]1(Cl)C2(Cl)Cl | – | 31.5 µM (active) |
| Oc1ccccc1Cl | inactive | – |

| Compound | outcome | AC50 |
| --- | --- | --- |
| Nc1cc(Cl)cc(C(=O)O)c1Cl | inactive | – |
| CCOC(=O)[C@]1(c2ccccc2)Oc2ccccc2[C@@H]1N | inactive | – |
| CCC[CH2][Sn]([Cl])([CH2]CCC)[CH2]CCC | – | 0.248 µM (active) |
| CCNS(=O)(=O)C(F)(F)C(F)(F)C(F)(F)C(F)(F)C(F)(F)C(F)(F)C(F)(F)C(F)(F)F | inactive | 1.1 µM (active) |
| Cc1cccc(N)c1N | inactive | – |
| C1=Cc2cccc3cccc1c23 | inactive | – |
| CCCCCCCCOC(=O)c1ccc(C(=O)OCCCCCCCC)c(C(=O)OCCCCCCCC)c1 | inactive | – |
| OCCCBr | inactive | – |
| c1ccc2c(c1)-c1cccc3cccc-2c13 | – | 4.36 µM (active) |
| CCN(CC)N=O | inactive | – |
| CCCCCCCCn1sccc1=O | – | 1.04 µM (active) |
| Clc1ccc(C(c2ccc(Cl)cc2)C(Cl)(Cl)Cl)cc1 | – | 24.8 µM (active) |
| c1ccc(NNc2ccccc2)cc1 | inactive | – |
| Cc1ccc([N+](=O)[O-])cc1 | inactive | – |
| Brc1ccc(Oc2ccccc2)cc1 | inactive | – |
| Nc1ccc(N=Nc2ccccc2)cc1 | – | 6.01 µM (active) |
| Clc1ccccc1Cl | inactive | – |
| O=Cc1ccco1 | inactive | – |
| [As]#[In] | inactive | – |
